# Source: PubChem BioAssay AID576 (NMMLSC, 2007)
# In all, about 24,000 compounds went through this assay and about 150 (0.62%) were called active.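 Rule for the calls: active = fluorescence ratio above 2.44, which is 1 plus 3 SD of all ratios; inconclusive = signal too bright to measure linearly, ratio around 10 or more; inactive = fluorescence ratio below 2.44.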 This excerpt belongs to a sample that is enriched for actives.
# Assay: compound autofluorescence on Jurkat cells, primary screen, artefact control for VLA-4 allosteric ligand project, cell-based, flow cytometry (AID 576);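 note: green fluorescence of cells measured with 488 nm excitation and 530 nm emission; tested at 10 µM compound in the well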
# Details: stronger effect = higher value, 1 = vehicle-only cell background
row,Structure (SMILES),fluorescence ratio
1,Cc1ccc(-c2cc(C(F)(F)F)n3nc(C(=O)N4CCCC4)cc3n2)cc1,1.02 (inactive)
2,CNC(=O)c1ccc2nc(NC(C)=O)sc2c1,1.01 (inactive)
3,Cc1ccc(S(=O)(=O)NCc2csc(C)n2)c(C)c1,0.95 (inactive)
4,CCOC(=O)c1ccc(NC(=O)Cn2nnc(-c3ccc(C)cc3)n2)cc1,1.04 (inactive)
5,CCC(=O)N1CCc2cc(S(=O)(=O)NC(C(=O)N3CCc4ccccc4C3)C(C)C)ccc21 (centres undefined),0.97 (inactive)
6,O=C(Nc1cccnc1)c1ccc2c(c1)OCO2,1.06 (inactive)
7,O=C(NCc1ccco1)C1CCCN(S(=O)(=O)c2cccc3nonc23)C1 (centres undefined),1.11 (inactive)
8,O=C(NCc1ccco1)c1cccn2c(=O)c3cc(Br)ccc3nc12,1 (inactive)
9,O=C(O)C1CCCN(S(=O)(=O)c2cccc3cccnc23)C1 (centres undefined),0.95 (inactive)
10,CCOc1ccc(CNC(=O)C2CC(=O)N(C3CCCC3)C2)cc1OC (centres undefined),0.92 (inactive)
11,Cc1cc(C)c2c(n1)nn1c(N3CCN(c4cccc(Cl)c4)CC3)cc(C)nc21,1.1 (inactive)
12,O=C(Cn1cc2c(n1)CCCCC2)NCCN1CCOCC1,0.97 (inactive)
13,O=C(O)CCN1C(=O)CC2(CCCCC2)C1=O,1 (inactive)
14,O=C(CN1CCN(c2ccc(F)cc2)CC1)Nc1cccc(C(F)(F)F)c1,0.96 (inactive)
15,O=C(NCCN1C(=O)C2C3C=CC(C3)C2C1=O)Nc1ccccn1 (centres undefined),0.86 (inactive)
16,Cc1noc(C)c1S(=O)(=O)NCCc1ccc(S(N)(=O)=O)cc1,1.07 (inactive)
17,N#CC1=C(N)Oc2cc(O)ccc2C1C1CCCCC1 (centres undefined),1.18 (inactive)
18,COc1ccccc1-c1c(C)nn2c(C)c(C(C)=O)cnc12,0.98 (inactive)
19,Cc1ccccc1CSc1nnc(Cn2c(=O)sc3ccccc32)n1C,0.88 (inactive)
20,CN1CCCc2cc(C#N)c(=O)[nH]c21,1 (inactive)
21,CCCCc1nc2c(=O)[nH]c3ccccc3c2o1,1.21 (inactive)
22,Cc1cc(NC(=O)CSCc2nc(-c3cccc(Cl)c3)oc2C)no1,1.07 (inactive)
23,COc1ccc(N2C(=O)CCC(C(=O)N(C)C3CCCCC3)C2c2ccc(OC)c(OC)c2)cc1 (centres undefined),0.98 (inactive)
24,Cc1ccc(NC(=O)CCNS(=O)(=O)c2ccc3c(c2)oc(=O)n3C)cc1C,1.08 (inactive)
25,COc1ccc(C(CC(=O)O)NC(=O)Cc2ccccc2)cc1 (centres undefined),0.92 (inactive)

row,Structure (SMILES),fluorescence ratio
1,O=C(Nc1ccccc1C(=O)N1CCOCC1)C1CCC(=O)N1C1CCCC1 (centres undefined),1.04 (inactive)
2,CCCCC(=O)N(c1ccc(OC)cc1)C1C=CS(=O)(=O)C1 (centres undefined),1.03 (inactive)
3,COC(=O)C(C)Sc1nc2c(c(=O)n(C)c(=O)n2C)n1Cc1cccc(C)c1 (centres undefined),1.09 (inactive)
4,COc1ccccc1N1CCN(Cc2nnnn2CCc2ccccc2)CC1,0.99 (inactive)
5,CC1CCN(Cc2nc3c(c(=O)n(C)c(=O)n3C)n2Cc2cccc3ccccc23)CC1,1.06 (inactive)
6,Cc1ccc(S(=O)(=O)NCc2cn3ccsc3n2)c(C)c1,1.07 (inactive)
7,Cn1nnnc1SCc1cc(=O)[nH]c2ccccc12,1.06 (inactive)
8,Cc1ccc(-c2ccc(=O)n(CC(=O)NCCCN3CCCCC3)n2)cc1,1.06 (inactive)
9,O=C(O)CC(c1ccccc1)n1cnnn1 (centres undefined),0.92 (inactive)
10,Cc1oc(C)c(C(=O)NCCCC(=O)O)c1C(=O)NCCCC(=O)O,1.08 (inactive)
11,CCn1ncc(C2=NOC(C(=O)N3CCN(c4ccccc4)CC3)C2)c1C (centres undefined),1.1 (inactive)
12,O=C(CC1Oc2ccccc2NC1=O)NCCCN1CCN(Cc2ccccc2)CC1 (centres undefined),1.05 (inactive)
13,CCN1C(=O)/C(=C2/Sc3ccccc3N2CCCS(=O)(=O)O)SC1=S,1 (inactive)
14,CCOC(=O)C1CCN(C(=O)C2CCN(S(=O)(=O)N3CCCC3)CC2)CC1,0.96 (inactive)
15,CC(C)C[C@H](NC(=O)[C@@H]1O[C@H]1C(=O)O)C(=O)NCCCCN=C(N)N,0.97 (inactive)
16,CCOC(=O)CSc1nnc(CNC(=O)c2cccs2)n1-c1ccccc1,1.06 (inactive)
17,COC(=O)C1=C(C)OC(N)=C(C#N)C1c1cc(OC)ccc1OC (centres undefined),1.05 (inactive)
18,Cc1ccc(NC(=O)C2CCCN(S(=O)(=O)c3c(C)noc3C)C2)c(C)c1 (centres undefined),1.07 (inactive)
19,CCOc1ccccc1NC(=O)C1CCN(S(=O)(=O)c2c(C)nn(C)c2C)CC1,1.02 (inactive)
20,CC(C)OCCCNC(=O)C1CC(=O)N(C2CCCCCCC2)C1 (centres undefined),0.98 (inactive)
21,Cn1cccc1C1(C(F)(F)F)NCCNC1=O (centres undefined),1.07 (inactive)
22,CCC1=C/C(=C\c2ccc3c(c2)OCO3)C(=O)S1,1.11 (inactive)
23,CCC(=O)N1c2ccc(S(=O)(=O)CCC(=O)N3CCN(c4ccccc4)CC3)cc2CC1C (centres undefined),1.09 (inactive)
24,O=C(CN1CCOc2ccccc21)N1CCC(Cc2ccccc2)CC1,1.07 (inactive)
25,Nc1nonc1-c1nc2ccccc2n1CCC(=O)O,1.57 (inactive)

row,Structure (SMILES),fluorescence ratio
1,Cc1cc(NS(=O)(=O)c2ccccc2)no1,0.95 (inactive)
2,O=C(Cn1nc(Cc2cccnc2)c2ccccc2c1=O)NCC1CCCO1 (centres undefined),1.02 (inactive)
3,CCCNC(=O)C1CC(=O)N(c2ccc(OCC(=O)Nc3cccc(C)c3C)cc2)C1 (centres undefined),1.03 (inactive)
4,CCn1cc(C(=O)NC2CCCCCC2)c(=O)c2cc(S(=O)(=O)N3CCCCC3)ccc21,1.18 (inactive)
5,O=C(CN1CCN(c2ccccc2F)CC1)c1ccc2c(c1)OCO2,1.02 (inactive)
6,CCOc1ccc(N(CC(=O)OC)S(=O)(=O)c2c(C)noc2C)cc1,1.04 (inactive)
7,O=S(=O)(O)CCN1CCOCC1,1.09 (inactive)
8,CCN(CC)CCNC(=O)C1c2ccccc2C(=O)N(C)C1c1cn(C)c2ccccc12 (centres undefined),1.11 (inactive)
9,CCc1c(C)c2c(C)[nH]nc2oc1=O,1.2 (inactive)
10,Cc1ccc(CNC(=O)CN2CCN(Cc3ccc(Cl)cc3)C2=O)cc1,1.03 (inactive)
11,CCCOc1ccc(-c2nc(N)n[nH]2)cc1,1.01 (inactive)
12,Cc1nc2sc(C(c3ccco3)N3CCC4(CC3)OCCO4)c(O)n2n1 (centres undefined),1.05 (inactive)
13,Cc1cc(NC(=O)CN2CCC(O)(c3cccc(F)c3)CC2)no1,1.02 (inactive)
14,COc1ccc(N2C(=O)CCC(C(=O)Nc3ccccn3)C2c2ccc(OC)c(OC)c2)cc1 (centres undefined),1.01 (inactive)
15,COc1cc2c(cc1OC)C(c1ccc(C)o1)CC(=O)N2 (centres undefined),1 (inactive)
16,c1cc(-c2nn[nH]n2)ccc1CN1CCCCC1,1.02 (inactive)
17,O=C(O)C1CCN(S(=O)(=O)N2CCOCC2)CC1,1 (inactive)
18,CCN(CC)CCCNC(=O)c1cc(-c2cccc(Cl)c2)on1,1.16 (inactive)
19,CC(=O)Nc1ccc(NS(=O)(=O)c2cc(C)sc2C)cc1,2.14 (inactive)
20,O=C(CC1N=C2c3ccccc3N=C(SCc3ccccc3Cl)N2C1=O)NCc1ccco1 (centres undefined),1.18 (inactive)
21,Cc1ccc(C)c(N2CCN(C(=O)CCc3nc4ccccc4[nH]3)CC2)c1,1.04 (inactive)
22,CCOc1cc2[nH]c(=O)n(CCC(=O)NCc3ccc(OC)cc3)c(=O)c2cc1OCC,0.94 (inactive)
23,Cc1cc(N2C(=O)c3ccc(C(=O)NCc4ccccc4)cc3C2=O)no1,1.09 (inactive)
24,O=C(c1cnn2ccccc12)N1CCc2ccccc21,0.92 (inactive)
25,CC(=O)N1C(=O)C2(Nc3ccccc3N2)c2ccccc21,1.04 (inactive)

row,Structure (SMILES),fluorescence ratio
1,Cc1cccc(NC(=O)C2CCN(S(=O)(=O)c3cccc4cccnc34)CC2)c1,1.03 (inactive)
2,COc1ccc(C2/C(=C(/O)c3ccccc3)C(=O)C(=O)N2c2ncccn2)cc1OC (centres undefined),0.98 (inactive)
3,CC1CSc2nnc(CCc3ccccc3)n21 (centres undefined),1 (inactive)
4,CCOC(=O)c1cnc(-n2nc(C)cc2C)nc1Nc1cccc(C(C)=O)c1,1.06 (inactive)
5,COc1ccc(C2CC(c3ccccc3)Nc3ncnn32)cc1 (centres undefined),1.19 (inactive)
6,CCCCn1c(CN2CCN(CCO)CC2)nc2ccccc21,1.04 (inactive)
7,Cc1cccc(N2CCN(S(=O)(=O)c3ccc4c(c3)c(=O)n(C)c(=O)n4C)CC2C)c1 (centres undefined),1.11 (inactive)
8,C=CCNC(=O)CSc1nc2sc(C)c(C)c2c(=O)[nH]1,1.07 (inactive)
9,COCCn1c(-c2ccc(OC)c(OC)c2)nc2ccccc21,1.05 (inactive)
10,COCCCNC(=O)CCc1nc2cccnc2n1Cc1ccc(OC)cc1,1.04 (inactive)
11,C=CCOC(=O)C1=C(C)OC(N)=C(C#N)C1c1ccc(F)cc1 (centres undefined),1.25 (inactive)
12,O=C(O)CSCNC(=O)CC12CC3CC(CC(C3)C1)C2,0.77 (inactive)
13,COc1ccc(OC)c(C(=O)c2ccc(C(=O)O)cc2)c1,0.99 (inactive)
14,Cn1c(=O)[nH]c(=O)c2c1nc(CN(Cc1ccccc1)Cc1ccccc1)n2CCN1CCOCC1,1.16 (inactive)
15,O=c1c2ccccc2[nH]c(=S)n1CCN1CCC(=C(c2ccc(F)cc2)c2ccc(F)cc2)CC1,1.02 (inactive)
16,O=C(CCn1c(=O)oc2ccccc21)Nc1ccon1,1.03 (inactive)
17,Cc1ccc(NC(=O)NCC(c2cccnc2)N2CCOCC2)cc1 (centres undefined),0.96 (inactive)
18,CCOC(=O)C1CCCN(C(=O)C2CCN(c3nnc(-n4cccc4)s3)CC2)C1 (centres undefined),1.06 (inactive)
19,O=C(Nn1cc(C(=O)N2CCN(c3ccccc3F)CC2)c2ccccc2c1=O)c1cnccn1,1.02 (inactive)
20,CCOC(=O)c1sc(=S)n(-c2cccc(OC)c2)c1N,1.14 (inactive)
21,COCCn1c(=O)[nH]c2cc(C(=O)NCc3cccnc3)ccc2c1=O,1.03 (inactive)
22,O=C(c1ccco1)N1CCN(C(=O)C2CC(c3ccc(F)cc3)=NO2)CC1 (centres undefined),1.01 (inactive)
23,Fc1ccc2nc(Nc3nc4c(s3)CCCC4)sc2c1,4.43 (active)
24,O=C(CN1CCN(CC(=O)Nc2ccc3c(c2)OCO3)CC1)Nc1ccc(F)cc1,0.97 (inactive)
